# HT1080-NT tox = kills 2HG-producing HT-1080-NT fibrosarcoma cells; HT-1080-NT fibrosarcoma viability, CellTiter-Glo ATP luminescence, 48 h; Potency, µM (titrated, usually from 46.1 µM), without a hit: at the top dose activity, negative = less viability, most hits filed as cytotoxic; 1.6% of 360,000 active; AID 686970;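 also: NT is the 2HG producing partner of a matched IDH1 knockdown line; 0% = DMSO-treated cells and -100% = media-only wells without cells; nearly all actives have a fitted effect of over 55% in size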
#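 750 cells/well, RPMI + 5% FBS; 2 h settle, compound pin-transfer, 48 h at 37 degrees C. CellTiter-Glo 10 min RT, luminescence. Normalized to DMSO and media-only wells.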
# HT1080 IDH1KD tx = HT-1080 IDH1 knockdown cell toxicity (counter line); Potency, µM (top dose mostly 46.1 µM), without a hit: at the highest dose activity, negative = toxicity, most hits filed as cytotoxic; HT-1080 IDH1 knockdown viability, ATP luminescence, 48 h; AID 686971; 2% of 360,000 active;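 also: 0% = DMSO wells and -100% = cell-free medium wells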
#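 HT-1080-IDH1KD cells (IDH1 knocked down), 750/well in RPMI with 5% FBS, treated with compound 48 h at 37 degrees C. Viability by CellTiter-Glo luminescence, normalised to DMSO and no-cell wells; concentration-response curves classed.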
# KB-V1 MDR tox = kills drug-selected multidrug resistant KB-V1 cells; KB-V1 MDR cells viability, CellTiter-Glo, 72 h; Potency, µM (series often up to 46.1 µM), usual class: cytotoxic; 3.4% of 400,000 active; also: nearly all actives have a fitted effect of over 60% in size
#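 Cytotoxicity toward P-gp-expressing KB-V1 cells was determined as loss of CellTiter-Glo luminescence after 72 h at 37 degrees C. Compounds were tested in quantitative HTS format across a concentration range, with curves fitted to normalized data.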
# KB-3-1 tox = kills parental KB-3-1 adenocarcinoma cells | Potency, µM (highest dose often 46.1 µM), usual class: cytotoxic | 1.4% of 400,000 active | KB-3-1 viability, CellTiter-Glo ATP luminescence, 72 h; also: nearly all actives have a fitted effect of over 60% in size
#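 Using CellTiter-Glo luminescence, growth of non-resistant KB-3-1 adenocarcinoma cells is assessed 72 h after pin-tool compound addition at 37 °C. Normalized responses across the concentration series yield fitted curves.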
# * = called active by the depositor; i = inactive; ? = inconclusive; . = not tested or not shown. Rows were chosen to be rich in hits. Some 5.7% of all compounds tested hit in one or more screens of this group. Calls follow the shape of the dose curve; as a rule, active = well fitted curve in the direction sought with a large enough effect; inconclusive = small, poorly fitted or top-dose-only effect, or another doubt; inactive = no such curve, though single readings can be large; an effect the other way counts as inactive or inconclusive. Unless noted, % is scaled to controls: 0 for no effect and ±100 for the full control effect; potency is read from the fitted curve at half-maximal effect.
SMILES,HT1080-NT tox,HT1080 IDH1KD tx,KB-V1 MDR tox,KB-3-1 tox
CC1CCc2c(sc(NC(=O)c3ccc(Cl)cc3Cl)c2C#N)C1 (stereo unspecified),.,.,i,i
CCN(CCNC(=O)C1CCN(Cc2nc(-c3ccc(Cl)cc3)oc2C)CC1)c1ccccc1,?,?,7.31µM*,i
Cc1cc(C)c(NC(=O)c2c(C)nn(-c3ccc(F)cc3)c2-n2cccc2)c(C)c1,.,.,i,?
Cc1c(C(=O)N2CCc3ccccc32)oc2ccccc12,-8.4%,-1.3%,18.4µM*,i
COc1cccc(NC(=O)N(CCCN2CCOCC2)C(C)c2cc3ccccc3o2)c1 (stereo unspecified),15.8µM*,-12.4%,i,i
Cc1cccc(-n2c(C)nc3cc(C(=O)NCc4ccc5c(c4)OCO5)ccc32)c1,6.9%,9.7%,16.4µM*,i
Cc1cc(C)n(-c2nc3ccccc3nc2N2CCCC2)n1,14.0%,-0.2%,13µM*,i
O=C(N/N=C/c1ccccc1F)c1ccc(COc2ccccc2Cl)o1,-3.0%,-1.0%,18.4µM*,i
CSCCC1NC2(C(=O)Nc3c2ccc(Cl)c3C)[C@@H]2C(=O)N(C3CCCC3)C(=O)[C@H]12 (stereo partly specified),5.7%,-3.0%,4.11µM*,?
CCn1cnc2c1c(=O)n(Cc1cccc(Br)c1)c(=O)n2Cc1ccccc1,?,-25.8%,18.4µM*,?
CN(C)CCNC(=O)c1cccc2nc3cccc(F)c3nc12,?,7.31µM*,?,4.11µM*
CCCN(C(=O)Cn1cnc2sc(C)c(S(=O)(=O)N3CCN(c4ncccn4)CC3)c2c1=O)c1cccc(C)c1,.,.,i,i
CCc1c(C)nc2cc(-c3ccc(OC)c(OC)c3)nn2c1NCC1CC1,-10.5%,-15.1%,5.17µM*,?
COc1ccc(-c2cc(OC(=O)c3ccc(F)cc3)c3c(C)oc(C)c3c(=O)c2)cc1OC,.,.,i,i
CC(C)COP(=O)(OCC(C)C)C(Nc1ccccc1)c1ccc2c(c1)OCO2 (stereo unspecified),-8.7%,-20.1%,6.51µM*,?
CC(C)c1ccc(S(=O)(=O)N2CCN(C(C)C(=O)Nc3ccccc3-c3ccccc3)CC2)cc1 (stereo unspecified),14.1%,11.9%,i,i
CCCCc1c(-c2ccccc2OC)ncn1CCc1ccccc1Cl,?,?,18.4µM*,?
CCOc1ccccc1NC(=O)c1c(NC(=O)Cc2ccc(OC)cc2)sc2c1CCC2,.,.,i,i
CN1CCN(S(=O)(=O)c2ccc(Cl)cc2)CC1,4.7%,7.3%,i,i
COc1cc(-c2nnc3n2N=C(c2ccccc2)CS3)cc(OC)c1OC,2.06µM*,1.16µM*,i,?
Cc1[nH]n(-c2ccccc2)c(=O)c1/C=N/O,?,?,i,i
COc1ccc(N2CCN(C(CNC(=O)c3ccc(C)cc3)c3ccc4c(c3)OCO4)CC2)cc1 (stereo unspecified),.,.,i,?
COc1cc(-c2noc(C)c2/C=C/c2ccc(C(=O)O)cc2)cc(OC)c1OC,?,18.4µM*,i,?
Cc1cc(C)cc(NS(=O)(=O)CCCS(=O)(=O)Nc2cc(C)cc(C)c2)c1,?,20.6µM*,i,i
CC(=O)Nc1cc(-c2cccc(C(=O)NCCO)c2)cn2c(-c3cccc(C(F)(F)F)c3)cnc12,23.1µM*,?,i,i
SMILES,HT1080-NT tox,HT1080 IDH1KD tx,KB-V1 MDR tox,KB-3-1 tox
CC(=O)Nc1ncc(Cc2ccc(Cl)cc2Cl)s1,-0.9%,-1.2%,i,i
N#CCCN(CCC#N)S(=O)(=O)c1ccc(C(=O)Nc2nc(-c3ccccc3)c(C(=O)c3ccccc3)s2)cc1,0.0%,5.8%,i,i
O=C(Cc1ccc(F)cc1)Nc1cccc(-c2cn3c(n2)SCC3)c1,-12.1%,-10.5%,18.4µM*,i
O=S(=O)(Nc1cccc(C(F)(F)F)c1)c1ccc(-c2cnc(C3CC3)o2)cc1,.,.,8.2µM*,10.3µM*
O=C(Nc1ccc(F)cc1)[C@H](Cc1ccccc1)N1Cc2ccccc2C1=O,.,.,i,i
COc1ccc2nc(NC(=O)c3cccc(OCc4c(C)noc4C)c3)sc2c1,?,?,3.66µM*,18.4µM*
Brc1ccccc1-c1nnc2sc(-c3ccc4c(c3)OCCO4)nn12,.,.,?,i
COc1ccccc1N1CCN(C(=O)Cn2ncc3c(=O)oc4ccccc4c32)CC1,.,.,i,i
O=c1c2ccccc2nnn1CSc1nnc(COc2ccc(Cl)cc2)n1Cc1ccco1,-5.2%,0.6%,?,?
CC1=C(C(=O)N2CCCCCC2)CC(CC(=O)NC(c2ccccc2)c2ccccc2)C(=O)N1CCC1=CCCCC1 (stereo unspecified),?,?,16.4µM*,?
COc1ccc(C(=O)Nc2nnc(C3=COCCO3)o2)cc1,-11.4%,-0.9%,i,i
Cc1ccc(S(=O)(=O)N2CCN(c3nc(-c4cccs4)nc4ccccc34)CC2)c(C)c1,22.7%,0.6%,.,.
O=C(NC1CCCCCC1)c1cc(S(=O)(=O)N2CCCCC2)ccc1N1CCOCC1,-13.8%,-3.8%,i,i
CCc1cccc2c(C(=S)N3CCCC3)c[nH]c12,1.2%,-1.8%,i,i
Cc1cccc(-n2c(SCC(=O)Nc3ncc(Cl)cc3Cl)nc3ccccc32)c1,?,?,?,2.91µM*
CCOc1ccc(-c2cc3c(=O)n(CC(=O)NCc4ccccc4)ccn3n2)cc1,.,.,i,i
Cc1ccc(C23CC4CC(CC(CN)(C4)C2)C3)cc1,18.4µM*,?,?,?
Cc1cc(C)n(-c2nc3ccccc3nc2N2CCCCCC2)n1,7.2%,11.1%,i,i
COc1cc(OC)c2ccc(=O)oc2c1C(CCN1CCN(c2ccccc2)CC1)c1ccc(N(C)C)cc1 (stereo unspecified),-0.2%,-7.5%,i,i
COc1nc(-c2ccccc2)cc(-c2ccc(OC)c(OC)c2)n1,-7.6%,?,8.2µM*,i
COc1ccc(-n2cnnc2SCC(=O)NC2CCCCC2)cc1,-7.2%,-10.1%,23.1µM*,i
Nc1[nH]n2c(=O)c3c(nc2c1N=Nc1ccc(Cl)cc1)CCCC3,-3.0%,-1.9%,?,?
COc1ccc(N2C(N)=NC(N)=NC23CCCC3)cc1,4.6%,1.8%,i,i
CC1CCC(NC(=O)c2ccc3c(c2)N(Cc2ccccc2F)C(=O)c2ccccc2S3=O)CC1 (stereo unspecified),.,.,i,i
O=[N+]([O-])c1cc(C(F)(F)F)cc([N+](=O)[O-])c1NCCNC(=S)Nc1ccc(Cl)c(Cl)c1,16.4µM*,?,i,?
CCOc1cc(Br)cc(C2NC(=O)c3c(sc4c3CCN(C)C4)N2)c1O (stereo unspecified),.,.,?,i

# Screening results (PubChem)
